Measurements reported in PubChem BioAssay (EPA / NIEHS).
“And” between values parts separate entries of the source, which are not always exact repeats. Equal values may be shown once. The source holds several records for some structures; these can differ, active in one and inactive in another. The source made the active and inactive calls. Rule for the calls: active = hit-call score of the fitted dose curve at least 0.9, where 1 is the maximum; inactive = score below 0.9.

Columns and labels:
[1] = read-out: Human Leukocyte Antigen - DR isotype (HLADR), HLA-DRA (gene 3122); assay: BSK_CASM3C_HLADR: BioMAP Diversity Plus: CASM3C Assay for Human Leukocyte Antigen - DR isotype (HLADR) Biomarker Activity (AID 2283043); settings: primary human coronary artery smooth muscle cells; actives raise or lower the signal;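 note: cell-surface HLA-DR protein level quantified by ELISA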
[2] = read-out: Macrophage colony-stimulating factor (MCSF), CSF1 (gene 1435); assay: BSK_CASM3C_MCSF: BioMAP Diversity Plus: CASM3C Assay for Macrophage colony-stimulating factor (MCSF) Biomarker Activity (AID 2283044); settings: primary human coronary artery smooth muscle cells; actives raise or lower the signal;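 note: M-CSF protein amount quantified by ELISA after 24 h exposure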
[3] = read-out: Low-density lipoprotein receptor (LDLR), LDLR (gene 3949); assay: BSK_CASM3C_LDLR: BioMAP Diversity Plus: CASM3C Assay for Low-density lipoprotein receptor (LDLR) Biomarker Activity (AID 2283045); settings: primary human coronary artery smooth muscle cells; actives raise or lower the signal;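 note: LDLR protein level on the cell surface quantified by ELISA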
[4] = read-out: Monocyte Chemoattractant Protein-1 (MCP1), CCL2 (gene 6347); assay: BSK_CASM3C_MCP1: BioMAP Diversity Plus: CASM3C Assay for Monocyte Chemoattractant Protein-1 (MCP1) Biomarker Activity (AID 2283046); settings: primary human coronary artery smooth muscle cells; actives raise or lower the signal;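 note: MCP-1 level quantified by ELISA 24 h after dosing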
[5] = BSK_CASM3C_Proliferation: Cell Proliferation Assessment in the BioMAP Diversity Plus: CASM3C Assay (AID 2283047); settings: primary human coronary artery smooth muscle cells;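 note: sulforhodamine B total protein stain as relative cell number at 560 nm; sub-confluent cells exposed 48 h before staining; fitted both ways against DMSO so gain or loss of cell number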
[6] = read-out: Monokine induced gamma interferon (MIG), CXCL9 (gene 4283); assay: BSK_CASM3C_MIG: BioMAP Diversity Plus: CASM3C Assay for Monokine induced gamma interferon (MIG) Biomarker Activity (AID 2283048); settings: primary human coronary artery smooth muscle cells; actives raise or lower the signal;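 note: MIG protein level measured by ELISA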
[7] = read-out: serum amyloid A (SAA), SAA1 (gene 6288); assay: BSK_CASM3C_SAA: BioMAP Diversity Plus: CASM3C Assay for serum amyloid A (SAA) Biomarker Activity (AID 2283049); settings: primary human coronary artery smooth muscle cells; actives raise or lower the signal;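 note: SAA protein level quantified by ELISA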
[8] = BSK_CASM3C_SRB: Viability Assessment in the BioMAP Diversity Plus: CASM3C Assay (AID 2283050); settings: primary human coronary artery smooth muscle cells;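 note: total protein by SRB staining as cytotoxicity measure in parallel cultures; cells exposed to compound for 24 h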
[9] = read-out: Thrombomodulin, THBD (gene 7056); assay: BSK_CASM3C_Thrombomodulin: BioMAP Diversity Plus: CASM3C Assay for Thrombomodulin Biomarker Activity (AID 2283051); settings: primary human coronary artery smooth muscle cells; actives raise or lower the signal;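 note: thrombomodulin protein level measured by ELISA 24 h after dosing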
[10] = read-out: Tissue Factor, F3 (gene 2152); assay: BSK_CASM3C_TissueFactor: BioMAP Diversity Plus: CASM3C Assay for Tissue Factor Biomarker Activity (AID 2283052); settings: primary human coronary artery smooth muscle cells; actives raise or lower the signal;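 note: cell surface tissue factor protein level read by ELISA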

Oc1ccc(Cl)cc1Cl
outcome [1]: inactive | outcome [2]: inactive | outcome [3]: inactive | outcome [4]: inactive | outcome [5]: inactive | outcome [6]: inactive | outcome [7]: inactive | outcome [8]: inactive | outcome [9]: inactive | outcome [10]: inactive

CCC(C)(CC)c1cc(NC(=O)c2c(OC)cccc2OC)on1
outcome [1]: inactive | outcome [2]: inactive | outcome [3]: inactive | outcome [4]: inactive | outcome [5]: inactive | outcome [6]: inactive | outcome [7]: inactive | outcome [8]: inactive | outcome [9]: inactive | outcome [10]: inactive

CCNc1nc(NC(C)C)nc(SC)n1
outcome [1]: inactive | outcome [2]: inactive | outcome [3]: inactive | outcome [4]: inactive | outcome [5]: inactive | outcome [6]: inactive | outcome [7]: inactive | outcome [8]: inactive | outcome [9]: inactive | outcome [10]: inactive

Sc1ccccc1
outcome [1]: inactive | outcome [2]: inactive | outcome [3]: inactive | outcome [4]: inactive | outcome [5]: inactive | outcome [6]: inactive | outcome [7]: inactive | outcome [8]: inactive | outcome [9]: inactive | outcome [10]: inactive

CCOP(=S)(OCC)SCSC(C)(C)C
outcome [1]: inactive | AC50 [2]: 2.51 µM (active) | outcome [3]: inactive | outcome [4]: inactive | outcome [5]: inactive | outcome [6]: inactive | outcome [7]: inactive | outcome [8]: inactive | outcome [9]: inactive | outcome [10]: inactive

O=NN(c1ccccc1)c1ccccc1
outcome [1]: inactive | outcome [2]: inactive | outcome [3]: inactive | outcome [4]: inactive | outcome [5]: inactive | outcome [6]: inactive | outcome [7]: inactive | outcome [8]: inactive | AC50 [9]: 4.46 µM (active) | outcome [10]: inactive

Oc1c(Cl)c(Cl)c(Cl)c(Cl)c1Cl
AC50 [1]: 20 µM (active) | outcome [1]: inactive | outcome [2]: inactive | outcome [3]: inactive | outcome [4]: inactive | AC50 [5]: 26.7 µM (active) | outcome [5]: inactive | outcome [6]: inactive | outcome [7]: inactive | AC50 [8]: 29.6 µM (active) | outcome [8]: inactive | outcome [9]: inactive | AC50 [10]: 34.9 µM (active) | outcome [10]: inactive

CCOCCOC(C)=O
outcome [1]: inactive | outcome [2]: inactive | outcome [3]: inactive | outcome [4]: inactive | outcome [5]: inactive | outcome [6]: inactive | outcome [7]: inactive | outcome [8]: inactive | outcome [9]: inactive | outcome [10]: inactive

Cc1cc(-c2ccc(N)c(C)c2)ccc1N
outcome [1]: inactive | outcome [2]: inactive | outcome [3]: inactive | outcome [4]: inactive | outcome [5]: inactive | outcome [6]: inactive | outcome [7]: inactive | outcome [8]: inactive | outcome [9]: inactive | outcome [10]: inactive

Clc1ccc(Cl)cc1
outcome [1]: inactive | outcome [2]: inactive | outcome [3]: inactive | outcome [4]: inactive | outcome [5]: inactive | outcome [6]: inactive | outcome [7]: inactive | outcome [8]: inactive | outcome [9]: inactive | outcome [10]: inactive

Cc1ccccc1[N+](=O)[O-]
outcome [1]: inactive | outcome [2]: inactive | outcome [3]: inactive | outcome [4]: inactive | outcome [5]: inactive | outcome [6]: inactive | outcome [7]: inactive | outcome [8]: inactive | outcome [9]: inactive | outcome [10]: inactive

Nc1ccc(-c2ccc(N)cc2)cc1
outcome [1]: inactive | outcome [2]: inactive | outcome [3]: inactive | outcome [4]: inactive | outcome [5]: inactive | outcome [6]: inactive | outcome [7]: inactive | outcome [8]: inactive | outcome [9]: inactive | outcome [10]: inactive

CCCCCCCCCC[N+](C)(C)CCCCCCCCCC
AC50 [1]: 4.72 µM (active) | AC50 [2]: 3.08 µM (active) | AC50 [3]: 5.09 µM (active) | AC50 [4]: 4.41 µM (active) | AC50 [5]: 2.67 µM (active) | AC50 [6]: 8.03 µM (active) | AC50 [7]: 5.46 µM (active) | AC50 [8]: 5.43 µM (active) | outcome [9]: inactive | AC50 [10]: 1.69 µM (active)

c1cc2ccc3cccc4ccc(c1)c2c34
outcome [1]: inactive | outcome [2]: inactive | AC50 [3]: 9.87 µM (active) | outcome [4]: inactive | outcome [5]: inactive | outcome [6]: inactive | outcome [7]: inactive | outcome [8]: inactive | outcome [9]: inactive | outcome [10]: inactive

Cc1cc2c3c(c1)C(c1ccccc1)=N[C@@H](NC(=O)c1ccncc1)C(=O)N3CC2
outcome [1]: inactive | outcome [2]: inactive | outcome [3]: inactive | outcome [4]: inactive | outcome [5]: inactive | outcome [6]: inactive | outcome [7]: inactive | outcome [8]: inactive | outcome [9]: inactive | outcome [10]: inactive

O=C(N[C@H]1CN2CCC1CC2)c1cc2ccoc2cn1
outcome [1]: inactive | outcome [2]: inactive | outcome [3]: inactive | outcome [4]: inactive | outcome [5]: inactive | outcome [6]: inactive | outcome [7]: inactive | outcome [8]: inactive | outcome [9]: inactive | outcome [10]: inactive

C1CC2OC2CC1C1CO1 (stereo not drawn)
outcome [1]: inactive | outcome [2]: inactive | outcome [3]: inactive | outcome [4]: inactive | outcome [5]: inactive | outcome [6]: inactive | outcome [7]: inactive | outcome [8]: inactive | outcome [9]: inactive | outcome [10]: inactive

O=C(NC(=O)c1cc(F)c(F)cc1Cl)Nc1cc(F)ccc1N1CCC(C(=O)O)CC1
outcome [1]: inactive | outcome [2]: inactive | outcome [3]: inactive | outcome [4]: inactive | outcome [5]: inactive | outcome [6]: inactive | outcome [7]: inactive | outcome [8]: inactive | outcome [9]: inactive | outcome [10]: inactive

Nn1cnnc1
outcome [1]: inactive | outcome [2]: inactive | outcome [3]: inactive | outcome [4]: inactive | outcome [5]: inactive | outcome [6]: inactive | outcome [7]: inactive | outcome [8]: inactive | outcome [9]: inactive | outcome [10]: inactive

NS(=O)(=O)C(F)(F)C(F)(F)C(F)(F)C(F)(F)C(F)(F)C(F)(F)C(F)(F)C(F)(F)F
AC50 [1]: 26.2 µM (active) and 46.2 µM (active) | outcome [1]: inactive | AC50 [2]: 31.3 µM (active) and 49 µM (active) | outcome [2]: inactive | AC50 [3]: 44.3 µM (active) | outcome [3]: inactive | AC50 [4]: 30 µM (active) | outcome [4]: inactive | AC50 [5]: 54.4 µM (active) and 50.9 µM (active) | outcome [5]: inactive | AC50 [6]: 39.8 µM (active) | outcome [6]: inactive | AC50 [7]: 46.8 µM (active) | outcome [7]: inactive | AC50 [8]: 31.8 µM (active) and 45.5 µM (active) and 49.3 µM (active) | AC50 [9]: 26 µM (active) and 34.6 µM (active) and 37.3 µM (active) | outcome [10]: inactive

O=S(=O)(O)C(F)(F)C(F)(F)C(F)(F)C(F)(F)C(F)(F)C(F)(F)F
outcome [1]: inactive | outcome [2]: inactive | outcome [3]: inactive | outcome [4]: inactive | outcome [5]: inactive | outcome [6]: inactive | outcome [7]: inactive | outcome [8]: inactive | outcome [9]: inactive | outcome [10]: inactive

Cc1ccc(O)c(C)c1
AC50 [1]: 20.7 µM (active) | outcome [2]: inactive | outcome [3]: inactive | outcome [4]: inactive | outcome [5]: inactive | outcome [6]: inactive | outcome [7]: inactive | outcome [8]: inactive | outcome [9]: inactive | outcome [10]: inactive

O=C(O)C(F)(F)C(F)(F)C(F)(F)C(F)(F)C(F)(F)F
outcome [1]: inactive | outcome [2]: inactive | outcome [3]: inactive | outcome [4]: inactive | outcome [5]: inactive | outcome [6]: inactive | outcome [7]: inactive | outcome [8]: inactive | outcome [9]: inactive | outcome [10]: inactive

O=C(O)C(F)(F)C(F)(F)C(F)(F)C(F)(F)C(F)(F)C(F)(F)C(F)(F)C(F)(F)C(F)(F)F
outcome [1]: inactive | outcome [2]: inactive | outcome [3]: inactive | outcome [4]: inactive | outcome [5]: inactive | outcome [6]: inactive | outcome [7]: inactive | outcome [8]: inactive | outcome [9]: inactive | outcome [10]: inactive

Cc1ccccc1O
outcome [1]: inactive | outcome [2]: inactive | outcome [3]: inactive | outcome [4]: inactive | outcome [5]: inactive | outcome [6]: inactive | outcome [7]: inactive | outcome [8]: inactive | outcome [9]: inactive | outcome [10]: inactive

COc1ccc(O)c(C(C)(C)C)c1
outcome [1]: inactive | outcome [2]: inactive | outcome [3]: inactive | outcome [4]: inactive | outcome [5]: inactive | AC50 [6]: 3.97 µM (active) | outcome [6]: inactive | outcome [7]: inactive | outcome [8]: inactive | outcome [9]: inactive | outcome [10]: inactive

CCCCCCCCCc1ccc(O)cc1
AC50 [1]: 31.4 µM (active) | AC50 [2]: 34.6 µM (active) | AC50 [3]: 29.3 µM (active) | AC50 [4]: 31.8 µM (active) | AC50 [5]: 16 µM (active) | AC50 [6]: 36.1 µM (active) | AC50 [7]: 29.8 µM (active) | AC50 [8]: 34.1 µM (active) | AC50 [9]: 37.8 µM (active) | AC50 [10]: 28.7 µM (active)

CCCCCCOC(=O)c1ccccc1C(=O)OCCCCCC
outcome [1]: inactive | outcome [2]: inactive | outcome [3]: inactive | outcome [4]: inactive | outcome [5]: inactive | outcome [6]: inactive | outcome [7]: inactive | outcome [8]: inactive | AC50 [9]: 17.5 µM (active) | outcome [10]: inactive

Cc1cc(O)ccc1Cl
outcome [1]: inactive | outcome [2]: inactive | outcome [3]: inactive | outcome [4]: inactive | outcome [5]: inactive | outcome [6]: inactive | outcome [7]: inactive | outcome [8]: inactive | outcome [9]: inactive | outcome [10]: inactive

C[C@]12CCC(=O)C=C1CC[C@@H]1[C@@H]2CC[C@]2(C)C(=O)CC[C@@H]12
outcome [1]: inactive | outcome [2]: inactive | AC50 [3]: 4.9 µM (active) | outcome [4]: inactive | outcome [5]: inactive | outcome [6]: inactive | outcome [7]: inactive | outcome [8]: inactive | outcome [9]: inactive | outcome [10]: inactive

CC(C)C(=O)OCC(C)(C)C(OC(=O)C(C)C)C(C)C (stereo not drawn)
outcome [1]: inactive | outcome [2]: inactive | outcome [3]: inactive | outcome [4]: inactive | outcome [5]: inactive | outcome [6]: inactive | outcome [7]: inactive | outcome [8]: inactive | outcome [9]: inactive | outcome [10]: inactive

O=S(=O)(O)C(F)(F)C(F)(F)C(F)(F)C(F)(F)F
outcome [1]: inactive | outcome [2]: inactive | outcome [3]: inactive | outcome [4]: inactive | outcome [5]: inactive | outcome [6]: inactive | AC50 [7]: 0.558 µM (active) | outcome [7]: inactive | outcome [8]: inactive | outcome [9]: inactive | outcome [10]: inactive
